Where “and” joins values, the source holds several entries; their conditions need not be identical. Equal entries are not always repeated. Out of some 5,500 compounds screened, about 2,000 (36%) were called active. Another 18% or so got no clear call; they are omitted. No stated cut-off is given here; in the data, active means normalized growth mostly below about 0.91 (no sharp cut-off); inconclusive means no clear call, values can overlap the other calls; inactive means mostly above about 0.92. The list shows a part of the results.
Assay: chemical genetic growth profiling, strain panel (AID 1159580);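 further: tested at 20 µM; growth read once vehicle control cultures reached saturation at 30 °C; 1 = growth at the plate median or of vehicle wells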
Conditions: growth OD

Measured: normalized growth

O=C(CCc1ccc(O)cc1)c1c(O)cc(O)cc1O
inactive: S. cerevisiae deletion strains, locus YJR075W, strain HOC1, stronger effect = lower value 1.01 | S. cerevisiae deletion strains, locus YKL009W, strain mrt4, stronger effect = lower value 1.03 | S. cerevisiae deletion strains, locus YKL068W, stronger effect = lower value 1 | S. cerevisiae deletion strains, locus YKL085W, strain MDH1 (second series), stronger effect = lower value 1.02 | S. cerevisiae deletion strains, locus YKL085W, strain MDH1, stronger effect = lower value 1.02 | S. cerevisiae deletion strains, locus YKL160W, strain elf1, stronger effect = lower value 0.978 | S. cerevisiae deletion strains, locus YKL190W, strain CNB1, stronger effect = lower value 1.01 | S. cerevisiae deletion strains, locus YKR001C, strain vps1, stronger effect = lower value 1.02 | S. cerevisiae deletion strains, locus YKR026C, strain gcn3, stronger effect = lower value 1.01 | S. cerevisiae deletion strains, locus YKR091W, strain srl3, stronger effect = lower value 1.01 | S. cerevisiae deletion strains, locus YLL001W, strain dnm1, stronger effect = lower value 0.985 | S. cerevisiae deletion strains, locus YLL026W, stronger effect = lower value 1.01 | S. cerevisiae deletion strains, locus YLL041C, strain sdh2, stronger effect = lower value 1.02 | S. cerevisiae deletion strains, locus YLR027C, strain aat2, stronger effect = lower value 1.01 | S. cerevisiae deletion strains, locus YLR039C, strain RIC1, stronger effect = lower value 1.04 | S. cerevisiae deletion strains, locus YLR058C, strain SHM2, stronger effect = lower value 1.01 | S. cerevisiae deletion strains, locus YLR102C, strain apc9, stronger effect = lower value 1 | S. cerevisiae deletion strains, locus YLR113W, strain HOG1, stronger effect = lower value 0.966 | S. cerevisiae deletion strains, locus YLR221C, strain rsa3, stronger effect = lower value 1 | S. cerevisiae deletion strains, locus YLR258W, strain gsy2, stronger effect = lower value 1.03 | S. cerevisiae deletion strains, locus YLR262C, strain YPT6 (second series), stronger effect = lower value 1.02 | S. cerevisiae deletion strains, locus YLR262C, strain YPT6, stronger effect = lower value 1.02 | S. cerevisiae deletion strains, locus YLR268W, strain sec22, stronger effect = lower value 0.997 | S. cerevisiae deletion strains, locus YLR320W, strain mms22, stronger effect = lower value 1.02 | S. cerevisiae deletion strains, locus YLR330W, strain CHS5, stronger effect = lower value 1.01 | S. cerevisiae deletion strains, locus YLR342W, strain FKS1 (second series), stronger effect = lower value 1.02 | S. cerevisiae deletion strains, locus YLR342W, strain FKS1, stronger effect = lower value 1.01 | S. cerevisiae deletion strains, locus YLR357W, strain rsc2, stronger effect = lower value 0.955 | S. cerevisiae deletion strains, locus YLR370C, strain arc18, stronger effect = lower value 1.01 | S. cerevisiae deletion strains, locus YLR371W, strain rom2, stronger effect = lower value 1 | S. cerevisiae deletion strains, locus YLR384C, strain iki3, stronger effect = lower value 1.02 | S. cerevisiae deletion strains, locus YLR418C, strain cdc73, stronger effect = lower value 0.991 | S. cerevisiae deletion strains, locus YML016C, strain PPZ1, stronger effect = lower value 1.01 | S. cerevisiae deletion strains, locus YML032C, strain rad52, stronger effect = lower value 1.07 | S. cerevisiae deletion strains, locus YML120C, strain ndi1, stronger effect = lower value 1.01 | S. cerevisiae deletion strains, locus YML124C, strain tub3, stronger effect = lower value 1.01 | S. cerevisiae deletion strains, locus YMR058W, strain fet3, stronger effect = lower value 0.968 | S. cerevisiae deletion strains, locus YMR078C, strain ctf18, stronger effect = lower value 1.02 | S. cerevisiae deletion strains, locus YMR125W, strain sto1, stronger effect = lower value 1 | S. cerevisiae deletion strains, locus YMR129W, stronger effect = lower value 1.02 | S. cerevisiae deletion strains, locus YMR205C, strain PFK2, stronger effect = lower value 1.01 | S. cerevisiae deletion strains, locus YMR223W, strain ubp8, stronger effect = lower value 1.04 | S. cerevisiae deletion strains, locus YMR231W, strain pep5, stronger effect = lower value 0.988 | S. cerevisiae deletion strains, locus YMR263W, strain SAP30, stronger effect = lower value 0.991 | S. cerevisiae deletion strains, locus YMR307W, strain GAS1, stronger effect = lower value 0.986 and 1.01 | S. cerevisiae deletion strains, locus YNL067W, strain RPL9B, stronger effect = lower value 0.994 | S. cerevisiae deletion strains, locus YNL071W, strain lat1, stronger effect = lower value 1.03 | S. cerevisiae deletion strains, locus YNL128W, strain TEP1, stronger effect = lower value 0.995 | S. cerevisiae deletion strains, locus YNL153C, strain GIM3, stronger effect = lower value 0.991 and 0.975 | S. cerevisiae deletion strains, locus YNL175C, strain NOP13, stronger effect = lower value 1 | S. cerevisiae deletion strains, locus YNL183C, strain NPR1, stronger effect = lower value 0.947 | S. cerevisiae deletion strains, locus YNL197C, strain WHI3, stronger effect = lower value 1 | S. cerevisiae deletion strains, locus YNL209W, strain ssb2, stronger effect = lower value 1 | S. cerevisiae deletion strains, locus YNL224C, strain SQS1, stronger effect = lower value 0.997 | S. cerevisiae deletion strains, locus YNL233W, strain BNI4, stronger effect = lower value 0.985 | S. cerevisiae deletion strains, locus YNL248C, strain rpa49, stronger effect = lower value 1.03 | S. cerevisiae deletion strains, locus YNL250W, strain rad50, stronger effect = lower value 1.03 | S. cerevisiae deletion strains, locus YNL271C, strain bni1, stronger effect = lower value 1.01 | S. cerevisiae deletion strains, locus YNL298W, strain CLA4, stronger effect = lower value 1.03 | S. cerevisiae deletion strains, locus YNL307C, strain MCK1, stronger effect = lower value 1.03 | S. cerevisiae deletion strains, locus YNL322C, strain KRE1 (second series), stronger effect = lower value 0.978 | S. cerevisiae deletion strains, locus YNL322C, strain KRE1, stronger effect = lower value 1 and 0.999 | S. cerevisiae deletion strains, locus YNR049C, strain mso1, stronger effect = lower value 1.01 | S. cerevisiae deletion strains, locus YNR052C, strain pop2, stronger effect = lower value 1.02 | S. cerevisiae deletion strains, locus YOL006C, strain TOP1, stronger effect = lower value 1.02 | S. cerevisiae deletion strains, locus YOL012C, strain htz1 0.845 | S. cerevisiae deletion strains, locus YOL147C, strain pex11, stronger effect = lower value 1.01 | S. cerevisiae deletion strains, locus YOR001W, strain rrp6, stronger effect = lower value 1.03 | S. cerevisiae deletion strains, locus YOR061W, strain CKA2, stronger effect = lower value 0.998 | S. cerevisiae deletion strains, locus YOR069W, strain VPS5, stronger effect = lower value 0.995 | S. cerevisiae deletion strains, locus YOR070C, strain gyp1, stronger effect = lower value 1.02 | S. cerevisiae deletion strains, locus YOR080W, strain dia2, stronger effect = lower value 1.01 | S. cerevisiae deletion strains, locus YOR083W, strain WHI5 (second series), stronger effect = lower value 1.01 | S. cerevisiae deletion strains, locus YOR083W, strain WHI5, stronger effect = lower value 0.982 | S. cerevisiae deletion strains, locus YOR106W, strain vam3, stronger effect = lower value 1.02 | S. cerevisiae deletion strains, locus YOR136W, strain idh2, stronger effect = lower value 1.02 | S. cerevisiae deletion strains, locus YOR144C, strain elg1, stronger effect = lower value 1 | S. cerevisiae deletion strains, locus YOR184W, strain ser1, stronger effect = lower value 1.07 | S. cerevisiae deletion strains, locus YOR231W, strain MKK1, stronger effect = lower value 0.983 | S. cerevisiae deletion strains, locus YOR265W, strain rbl2, stronger effect = lower value 1 | S. cerevisiae deletion strains, locus YOR270C, strain vph1, stronger effect = lower value 1.06 | S. cerevisiae deletion strains, locus YOR290C, strain snf2, stronger effect = lower value 0.982 | S. cerevisiae deletion strains, locus YOR316C, strain cot1, stronger effect = lower value 0.996 | S. cerevisiae deletion strains, locus YPL051W, strain arl3, stronger effect = lower value 0.983 | S. cerevisiae deletion strains, locus YPL055C, strain LGE1, stronger effect = lower value 0.992 and 1.01 | S. cerevisiae deletion strains, locus YPL078C, strain atp4, stronger effect = lower value 1 | S. cerevisiae deletion strains, locus YPL106C, strain sse1, stronger effect = lower value 0.976 | S. cerevisiae deletion strains, locus YPL240C, strain hsp82, stronger effect = lower value 1.01 | S. cerevisiae deletion strains, locus YPL241C, strain CIN2, stronger effect = lower value 1 | S. cerevisiae deletion strains, locus YPL256C, strain CLN2, stronger effect = lower value 0.961 | S. cerevisiae deletion strains, locus YPR119W, strain clb2, stronger effect = lower value 1.01 | S. cerevisiae deletion strains, locus YPR141C, strain kar3, stronger effect = lower value 1.02 | S. cerevisiae deletion strains, locus YPR163C, strain tif3, stronger effect = lower value 1.02 | S. cerevisiae deletion strains, locus YPR167C, strain met16, stronger effect = lower value 1.01 | S. cerevisiae deletion strains, strain wtn01, stronger effect = lower value 0.978 | S. cerevisiae strains, strain wild type, stronger effect = lower value 0.998

From PubChem BioAssay AID1159580 (chemical genetic matrix, 2015)
